# Source: PubChem BioAssay (Tox21)
# Results filed as inconclusive are left out. Where a call stands in place of a potency, no number is given. Activity calls are given as the source filed them. Calls come from the whole dose curve.
# Molecular target: Acetylcholinesterase (Homo sapiens) (UniProt P22303)
# Assay: Acetylcholinesterase (AChE) small molecule antagonists: fluorescence cell-based qHTS assay (AID 1347398); note: nearly all actives have a fitted effect of over 50% in size
# Conditions: SH-SY5Y cells; Potency: AChE activity; outcome: AChE activity; series mostly up to 115 µM
# Method in brief: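 Read-out is Thiolite Green fluorescence at Ex/Em = 490/520 nm, formed by reaction with thiocholine released when cellular AChE in SH-SY5Y cells hydrolyzes acetylthiocholine. Compounds were preincubated 30 min at 37 C before substrate.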
# Acetylcholinesterase (Homo sapiens), sequence (P22303 whole entry, looked up): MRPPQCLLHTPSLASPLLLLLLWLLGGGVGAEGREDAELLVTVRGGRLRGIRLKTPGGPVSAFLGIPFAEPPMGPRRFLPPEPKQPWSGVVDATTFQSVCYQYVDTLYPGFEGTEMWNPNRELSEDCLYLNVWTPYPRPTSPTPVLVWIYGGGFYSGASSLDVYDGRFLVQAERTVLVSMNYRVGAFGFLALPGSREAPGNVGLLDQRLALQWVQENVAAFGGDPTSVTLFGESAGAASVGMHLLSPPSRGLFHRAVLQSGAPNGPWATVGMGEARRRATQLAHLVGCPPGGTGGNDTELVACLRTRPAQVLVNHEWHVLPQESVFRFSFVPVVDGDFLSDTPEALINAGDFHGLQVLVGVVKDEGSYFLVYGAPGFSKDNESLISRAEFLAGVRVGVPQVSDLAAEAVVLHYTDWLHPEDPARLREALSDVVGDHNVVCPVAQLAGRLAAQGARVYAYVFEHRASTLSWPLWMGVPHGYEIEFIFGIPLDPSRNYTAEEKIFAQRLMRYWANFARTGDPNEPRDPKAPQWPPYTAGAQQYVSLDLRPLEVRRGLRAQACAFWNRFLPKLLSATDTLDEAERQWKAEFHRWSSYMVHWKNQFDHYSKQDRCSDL
Structure (SMILES),Potency,"activity change, negative = inhibition"
C=CCN(CC=C)CC=C,inactive,
CO[C@H]1C=CO[C@@]2(C)Oc3c(C)c(O)c4c(O)c(cc(O)c4c3C2=O)NC(=O)/C(C)=C\C=C/[C@H](C)[C@H](O)[C@@H](C)[C@@H](O)[C@@H](C)[C@H](OC(C)=O)[C@@H]1C,inactive,
COC(=O)C1CC(=O)C(C(=O)OC)CC1=O (centres undefined),,1.15% [at 10.5 µM] (inactive)
CC(CN(C)C)CN1c2ccccc2CCc2ccccc21 (centres undefined),inactive,
C1C[C@@H]2[C@H]3CC[C@H](C3)[C@@H]2C1,inactive,
O=C(Nc1ccc(Oc2ccc(Cl)cc2)c(Cl)c1)c1cc(I)cc(I)c1O,inactive,
Cc1ccc(C(C)OC(=O)C2(C)CCC(C(=O)O)C2(C)C)cc1 (centres undefined),inactive,
C=CCCCCCCCCC(=O)OCCCC,inactive,
O=C1OC(=O)C2C3C=CC(C3)C12 (centres undefined),inactive,
CCCCN1CCCC1C(=O)Nc1c(C)cc(C)cc1C (centres undefined),inactive,
O=C(Oc1cccc2cccnc12)c1ccccc1,inactive,
O=S(O)(O)=S,,2.89% [at 10.5 µM] (inactive)
CCCCNC1CC(C)(C)NC(C)(C)C1,inactive,
CCc1ccc(O)c(OC)c1,inactive,
CC/C=C\CCOC(C)=O,inactive,
CC(=O)Oc1ccc(C(C)=O)cc1,inactive,
CNCCO,inactive,
Nc1ccc(S(=O)(=O)O)c(N)c1,inactive,
N#CCN(CC#N)CCN(CC#N)CC#N,inactive,
CCO,inactive,

Structure (SMILES),Potency,"activity change, negative = inhibition"
CC1=C(CC(=O)O)c2cc(F)ccc2/C1=C\c1ccc(S(C)(=O)=O)cc1,inactive,
COC(=O)c1ccc(I)cc1S(=O)(=O)NC(=O)Nc1nc(C)nc(OC)n1,inactive,
CCCCC(CC)COP(=O)(O)O (centres undefined),inactive,
CCCCCCCCCC#N,inactive,
COc1ccc(COC=O)cc1,inactive,
CCCCCCCCSCc1cc(C)c(O)c(CSCCCCCCCC)c1,inactive,
CCCCCCCC/C=C\CCCCCCCC(=O)OCCCC,,-0.0934% [at 23.8 µM] (inactive)
CC1(c2ccccc2)OC(C(=O)O)=CC1=O (centres undefined),inactive,
CC(C)CCCCOC(=O)c1ccccc1C(=O)OCCCCC(C)C,inactive,
CCOc1ccc(NC(=O)OC(C)C)cc1OCC,inactive,
CC(C)(C)CC(C)(C)c1ccc(OCCO)cc1,inactive,
CC(C)[N+](C)(C)CC(O)COc1cccc2ccccc12 (centres undefined),inactive,
CCCCCCCC/C=C/CCCOC(C)=O,inactive,
C=CC1CO1 (centres undefined),inactive,
CC(C)=CCC/C(C)=C/COC=O,inactive,
CCOC(=O)C(C)(C)C,inactive,
C#C[C@]1(OC(C)=O)CC[C@H]2[C@@H]3CCC4=C/C(=N/O)CC[C@@H]4[C@H]3CC[C@@]21CC,inactive,
Cc1cccc(C)c1NC(=O)C(C)N (centres undefined),inactive,
CCCCOCCOC(=O)c1cccnc1,inactive,
